Laboratory results published in PubChem BioAssay (EPA / NIEHS).
The source made the active and inactive calls. Rule for the calls: active = hit-call score of the fitted dose curve at least 0.9, where 1 is the maximum; inactive = score below 0.9.

What was measured:
[1] = CCTE_Padilla_ZF_Score.Any: CCTE's 144 Hour Post-fertilization zebrafish Assay Score for Any Mortality or Malformation, Padilla Lab (AID 2284416)
Method in brief: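 Wild-type zebrafish embryos with chorions, one per well in 10% Hanks' from 6–8 hpf, dosed in sealed plates at 26 C, 14:10 h light:dark; rinsed at 5 dpf; blinded scoring at 6 dpf for death or malformation, versus DMSO.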

[2] = tested on: Brachyury (BRA) Protein Expression, TBXT (gene 6862); assay: CCTE_Deisenroth_DEVTOX-GLR_Endo_BRA: CCTE's DevTox GLR-Endo Assay Evaluation of Brachyury (BRA) Protein Expression, Deisenroth Lab (AID 2284417)
Method in brief: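 Endpoint is the fraction of BRA reporter-positive cells over total nuclei, corrected by subtracting the 0.2% DMSO value. Chemicals (1 nM - 200 uM, 10 points) were dosed twice during 48 h differentiation of RUES2-GLR cells, read by imaging.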

[3] = CCTE_Deisenroth_DEVTOX-GLR_Endo_CellCount: Viability Assessment in CCTE's DevTox GLR-Endo Assay, Deisenroth Lab (AID 2284420)
Method in brief: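 Human pluripotent RUES2-GLR line; 24 h pre-seed; 48 h endoderm-directed differentiation; 2 doses, q24h; 10 conc., 1 nM - 200 uM; fix + nuclear dye; 5 fields/well imaged; readout = nuclei count, % change vs 0.2% DMSO; n=4.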

[4] = tested on: SRY-box transcription factor 2 (SOX2) Protein Expression, Deisenroth Lab, SOX2 (gene 6657); assay: CCTE_Deisenroth_DEVTOX-GLR_Pluri_SOX2: CCTE's DevTox GLR-Pluri Assay Evaluation of SRY-box transcription factor 2 (SOX2) Protein Expression, Deisenroth Lab (AID 2284428)
Method in brief: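 Steps: seed RUES2-GLR cells for 24 h; start 48 h differentiation in defined media; dose test chemicals at 0 and 24 h (1 nM–200 uM); fix, stain nuclei, image; compute SOX2+ percentage against 0.2% DMSO wells.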

[5] = CCTE_Deisenroth_DEVTOX-GLR_Pluri_CellCount: Viability Assessment in CCTE's DevTox GLR-Pluri Assay Evaluation of Total Cell Counts, Deisenroth Lab (AID 2284430)
Method in brief: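 RUES2-GLR human pluripotent cells, seeded 24 h, then differentiated 48 h with two chemical exposures 24 h apart; 10-point series 1 nM - 200 uM. Fixed, nuclear-stained, imaged (5 fields/well); nuclei count as % change vs 0.2% DMSO.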

C[N+](C)(C)CCCNS(=O)(=O)C(F)(F)C(F)(F)C(F)(F)C(F)(F)C(F)(F)C(F)(F)C(F)(F)C(F)(F)F
AC50 [1]: 26.2 µM (active)

O=C(O)C(F)(F)C(F)(F)C(F)(F)C(F)(F)C(=O)O
outcome [1]: inactive

CC1(C)[C@@H]2CC[C@@]1(C)C(=O)C2
outcome [2]: inactive | outcome [3]: inactive | outcome [4]: inactive | outcome [5]: inactive
